Experimental findings from PMC7862700, “An all-to-all approach to the identification of sequence-specific readers for epigenetic DNA modifications on cytosine” are described below.

Holding throughout (experiment): DAPPL (digital affinity profiling via proximity ligation, sequencing); 10 mM Tris-HCl pH 7.5, 50 mM NaCl, 1 mM DTT, 4% glycerol, room temperature, 30 min; GST-TFs on glutathione beads, 16-mer random dsDNA library, 0.1% formaldehyde crosslink after washing; high values mean tight binding
Common to all, as to settings: protein: recombinant; tags: N-terminal GST; dsDNA, one strand shown

One assay concerns the target T1, FLI1 (Homo sapiens, UniProt Q01543 1-452).
T1 sequence: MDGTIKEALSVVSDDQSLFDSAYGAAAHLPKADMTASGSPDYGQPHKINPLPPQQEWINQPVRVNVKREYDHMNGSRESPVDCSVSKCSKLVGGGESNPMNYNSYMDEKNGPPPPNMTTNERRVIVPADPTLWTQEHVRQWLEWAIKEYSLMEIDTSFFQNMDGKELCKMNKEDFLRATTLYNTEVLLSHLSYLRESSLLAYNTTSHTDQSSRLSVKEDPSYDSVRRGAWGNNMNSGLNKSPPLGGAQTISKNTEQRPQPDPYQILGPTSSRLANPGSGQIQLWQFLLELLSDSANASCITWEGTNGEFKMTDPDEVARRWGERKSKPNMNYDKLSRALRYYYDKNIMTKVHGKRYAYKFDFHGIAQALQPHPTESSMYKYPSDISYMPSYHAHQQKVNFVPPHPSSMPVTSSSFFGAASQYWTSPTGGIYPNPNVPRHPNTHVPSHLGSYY
The essentials: (§1)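 Binding signal is each hexamer's read frequency for a factor divided by its frequency in the tag-only sample. The factors were GST-fused human transcription factors from yeast, captured on glutathione beads, DNA-barcoded and pooled with that sample. Pools were incubated with 200 nmole of a random double-stranded 16-mer DNA library in Tris/NaCl/DTT/glycerol buffer at room temperature for 30 min, then washed, crosslinked with 0.1% formaldehyde, proximity-ligated with BsaI/T4 ligase (1 h, 37 °C), PCR-amplified and sequenced on an Illumina NextSeq500.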

For the next assay, the target named is T2, ELK1 (Homo sapiens, UniProt P19419 1-428).
T2 sequence: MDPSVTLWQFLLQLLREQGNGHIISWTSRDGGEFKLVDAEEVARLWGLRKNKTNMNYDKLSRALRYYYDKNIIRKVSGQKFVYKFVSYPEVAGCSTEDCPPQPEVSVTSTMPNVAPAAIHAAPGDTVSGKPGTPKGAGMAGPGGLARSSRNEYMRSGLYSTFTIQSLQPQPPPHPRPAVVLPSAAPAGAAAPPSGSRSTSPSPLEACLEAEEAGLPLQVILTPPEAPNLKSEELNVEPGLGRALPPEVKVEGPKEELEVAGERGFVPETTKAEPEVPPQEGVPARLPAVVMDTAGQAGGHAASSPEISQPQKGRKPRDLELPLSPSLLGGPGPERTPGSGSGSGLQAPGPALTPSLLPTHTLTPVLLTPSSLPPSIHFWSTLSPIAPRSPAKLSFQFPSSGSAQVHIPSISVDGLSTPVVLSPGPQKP
A digest of the protocol: as §1

Another assay has as its target T3, GABPA (Homo sapiens, UniProt Q06546 1-454).
T3 sequence: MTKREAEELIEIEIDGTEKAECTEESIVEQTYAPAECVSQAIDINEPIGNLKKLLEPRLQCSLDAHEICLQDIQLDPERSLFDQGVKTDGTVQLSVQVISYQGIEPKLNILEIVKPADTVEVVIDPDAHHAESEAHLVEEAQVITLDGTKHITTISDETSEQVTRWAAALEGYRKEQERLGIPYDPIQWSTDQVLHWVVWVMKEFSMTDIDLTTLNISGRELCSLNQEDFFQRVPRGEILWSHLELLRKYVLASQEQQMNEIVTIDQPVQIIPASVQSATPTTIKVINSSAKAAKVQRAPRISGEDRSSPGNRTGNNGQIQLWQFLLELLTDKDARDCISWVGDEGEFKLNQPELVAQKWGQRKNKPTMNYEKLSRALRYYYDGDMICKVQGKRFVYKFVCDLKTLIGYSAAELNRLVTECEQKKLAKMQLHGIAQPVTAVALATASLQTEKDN
The essentials:
as §1

A further assay deals with T4, ERG (Homo sapiens, UniProt P11308 1-479).
T4 sequence: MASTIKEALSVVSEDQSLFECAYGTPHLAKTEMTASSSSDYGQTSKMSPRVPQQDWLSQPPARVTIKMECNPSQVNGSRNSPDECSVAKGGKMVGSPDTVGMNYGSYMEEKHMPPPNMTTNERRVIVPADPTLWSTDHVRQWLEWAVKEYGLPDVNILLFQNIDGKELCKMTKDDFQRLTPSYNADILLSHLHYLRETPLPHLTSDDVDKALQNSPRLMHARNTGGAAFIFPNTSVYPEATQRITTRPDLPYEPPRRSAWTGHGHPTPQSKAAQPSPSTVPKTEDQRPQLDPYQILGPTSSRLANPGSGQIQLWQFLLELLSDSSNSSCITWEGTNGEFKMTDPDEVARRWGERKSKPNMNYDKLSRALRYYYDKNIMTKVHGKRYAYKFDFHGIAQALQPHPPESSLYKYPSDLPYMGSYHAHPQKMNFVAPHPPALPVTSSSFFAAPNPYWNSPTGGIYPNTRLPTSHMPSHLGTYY
The essentials:
as §1

In the next assay the target is ELF1 (Homo sapiens, UniProt P32519 1-619). The essentials: as §1
A further assay addresses T5, EHF (Homo sapiens, UniProt Q9NZC4 1-300).
T5 sequence: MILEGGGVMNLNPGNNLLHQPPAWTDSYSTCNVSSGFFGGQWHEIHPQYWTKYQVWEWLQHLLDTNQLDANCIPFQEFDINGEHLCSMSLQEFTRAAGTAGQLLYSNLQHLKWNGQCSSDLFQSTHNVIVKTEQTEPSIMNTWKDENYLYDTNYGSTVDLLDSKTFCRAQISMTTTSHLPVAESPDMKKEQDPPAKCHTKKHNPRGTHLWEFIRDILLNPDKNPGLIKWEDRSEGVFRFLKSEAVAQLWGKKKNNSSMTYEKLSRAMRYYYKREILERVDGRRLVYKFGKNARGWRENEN
The essentials:
as §1

The target of the next assay is SPI1 (Homo sapiens, UniProt P17947 1-270). A digest of the protocol:
as §1

For another assay, the target named is SPIB (Homo sapiens, UniProt Q01892 1-262). A digest of the protocol:
as §1

In a further assay the target is T6, ELK3 (Homo sapiens, UniProt P41970 1-407).
T6 sequence: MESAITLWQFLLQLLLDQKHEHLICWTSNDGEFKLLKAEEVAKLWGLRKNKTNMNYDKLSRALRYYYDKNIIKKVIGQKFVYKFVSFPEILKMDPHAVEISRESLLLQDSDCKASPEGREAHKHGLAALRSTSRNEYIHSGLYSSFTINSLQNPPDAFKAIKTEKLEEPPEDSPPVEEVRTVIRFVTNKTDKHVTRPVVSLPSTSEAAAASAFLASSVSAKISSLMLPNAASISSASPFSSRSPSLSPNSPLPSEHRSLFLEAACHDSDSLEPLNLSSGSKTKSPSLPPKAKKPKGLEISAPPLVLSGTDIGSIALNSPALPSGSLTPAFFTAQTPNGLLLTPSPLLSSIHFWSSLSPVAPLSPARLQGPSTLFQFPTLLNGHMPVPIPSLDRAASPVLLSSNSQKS
The essentials: as §1

Chain of SPIB (Q01892 whole entry): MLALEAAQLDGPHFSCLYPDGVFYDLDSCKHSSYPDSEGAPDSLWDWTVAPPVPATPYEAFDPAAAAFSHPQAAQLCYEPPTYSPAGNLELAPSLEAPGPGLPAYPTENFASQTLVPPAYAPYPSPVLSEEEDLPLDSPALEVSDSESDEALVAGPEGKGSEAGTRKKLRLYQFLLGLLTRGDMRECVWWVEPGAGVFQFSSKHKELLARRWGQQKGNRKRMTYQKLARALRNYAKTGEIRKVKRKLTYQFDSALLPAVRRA
Chain of ELF1 (P32519 whole entry): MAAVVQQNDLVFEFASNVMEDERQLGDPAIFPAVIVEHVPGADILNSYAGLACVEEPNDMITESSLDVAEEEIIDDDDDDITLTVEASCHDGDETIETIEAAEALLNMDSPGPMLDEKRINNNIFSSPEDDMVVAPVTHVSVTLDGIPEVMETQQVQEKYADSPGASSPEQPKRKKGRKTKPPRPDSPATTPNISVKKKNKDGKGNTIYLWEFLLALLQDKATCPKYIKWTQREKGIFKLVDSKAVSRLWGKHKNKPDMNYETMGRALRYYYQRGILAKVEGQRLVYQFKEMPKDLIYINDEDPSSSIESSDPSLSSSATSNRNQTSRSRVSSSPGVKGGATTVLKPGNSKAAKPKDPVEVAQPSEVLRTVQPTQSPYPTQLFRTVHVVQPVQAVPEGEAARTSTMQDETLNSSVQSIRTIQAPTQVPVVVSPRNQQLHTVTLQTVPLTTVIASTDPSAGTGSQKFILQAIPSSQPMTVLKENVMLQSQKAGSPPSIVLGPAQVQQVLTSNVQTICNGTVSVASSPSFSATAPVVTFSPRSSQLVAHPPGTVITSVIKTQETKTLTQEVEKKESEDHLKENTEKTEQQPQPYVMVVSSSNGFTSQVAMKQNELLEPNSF

In the case of ATCCCT, the binding signal with FLI1 is 1.35 fold enrichment (6-mer frequency, TF over GST control); in the assay with ELK1, 1.28 fold enrichment (6-mer frequency, TF over GST control); with GABPA, 1.22 fold enrichment (6-mer frequency, TF over GST control); with ERG it was 1.24 fold enrichment (6-mer frequency, TF over GST control); in the assay with ELF1, 1.31 fold enrichment (6-mer frequency, TF over GST control); with EHF, 1.22 fold enrichment (6-mer frequency, TF over GST control). Besides, the binding signal was 1.16 fold enrichment (6-mer frequency, TF over GST control) in the assay with SPI1; 1.27 fold enrichment (6-mer frequency, TF over GST control) with SPIB; 1.12 fold enrichment (6-mer frequency, TF over GST control) in the assay with ELK3.

Regarding TCTCAC, the binding signal is 1.45 fold enrichment (6-mer frequency, TF over GST control) with FLI1; 1.45 fold enrichment (6-mer frequency, TF over GST control) in the assay with ELK1; 1.43 fold enrichment (6-mer frequency, TF over GST control) with GABPA; 1.41 fold enrichment (6-mer frequency, TF over GST control) with ERG; 1.39 fold enrichment (6-mer frequency, TF over GST control) with ELF1; 1.39 fold enrichment (6-mer frequency, TF over GST control) with EHF. In addition, the binding signal with SPI1 is 1.36 fold enrichment (6-mer frequency, TF over GST control); with SPIB, 1.48 fold enrichment (6-mer frequency, TF over GST control); in the assay with ELK3, 1.58 fold enrichment (6-mer frequency, TF over GST control).

Take TAACAT: the binding signal is 1.41 fold enrichment (6-mer frequency, TF over GST control) in the assay with FLI1; 1.26 fold enrichment (6-mer frequency, TF over GST control) in the assay with ELK1; 1.3 fold enrichment (6-mer frequency, TF over GST control) with GABPA; 1.36 fold enrichment (6-mer frequency, TF over GST control) in the assay with ERG; 1.35 fold enrichment (6-mer frequency, TF over GST control) with ELF1; 1.28 fold enrichment (6-mer frequency, TF over GST control) with EHF. Further, the binding signal in the assay with SPI1 is 1.32 fold enrichment (6-mer frequency, TF over GST control); in the assay with SPIB, 1.27 fold enrichment (6-mer frequency, TF over GST control); with ELK3, 1.28 fold enrichment (6-mer frequency, TF over GST control).

With GACCTT, the binding signal in the assay with FLI1 was 1.65 fold enrichment (6-mer frequency, TF over GST control); in the assay with ELK1, 1.68 fold enrichment (6-mer frequency, TF over GST control); with GABPA, 1.65 fold enrichment (6-mer frequency, TF over GST control); with ERG, 1.46 fold enrichment (6-mer frequency, TF over GST control); with ELF1, 1.58 fold enrichment (6-mer frequency, TF over GST control); with EHF it was 1.46 fold enrichment (6-mer frequency, TF over GST control). Moreover, the binding signal was 1.47 fold enrichment (6-mer frequency, TF over GST control) with SPI1; 1.51 fold enrichment (6-mer frequency, TF over GST control) with SPIB; 1.55 fold enrichment (6-mer frequency, TF over GST control) with ELK3.

Turning to TTGACA, the binding signal with FLI1 was 1.38 fold enrichment (6-mer frequency, TF over GST control); with ELK1, 1.37 fold enrichment (6-mer frequency, TF over GST control); in the assay with GABPA, 1.44 fold enrichment (6-mer frequency, TF over GST control); with ERG it was 1.34 fold enrichment (6-mer frequency, TF over GST control); with ELF1, 1.37 fold enrichment (6-mer frequency, TF over GST control); in the assay with EHF, 1.29 fold enrichment (6-mer frequency, TF over GST control). The binding signal in the assay with SPI1 is 1.25 fold enrichment (6-mer frequency, TF over GST control); with SPIB it was 1.28 fold enrichment (6-mer frequency, TF over GST control); with ELK3, 1.28 fold enrichment (6-mer frequency, TF over GST control).

On to TTCCAC, for which the binding signal is 1.39 fold enrichment (6-mer frequency, TF over GST control) with FLI1; 1.28 fold enrichment (6-mer frequency, TF over GST control) with ELK1; 1.38 fold enrichment (6-mer frequency, TF over GST control) in the assay with GABPA; 1.4 fold enrichment (6-mer frequency, TF over GST control) with ERG; 1.45 fold enrichment (6-mer frequency, TF over GST control) with ELF1; 1.33 fold enrichment (6-mer frequency, TF over GST control) with EHF. Moreover, the binding signal is 1.42 fold enrichment (6-mer frequency, TF over GST control) with SPI1; 1.35 fold enrichment (6-mer frequency, TF over GST control) in the assay with SPIB; 1.5 fold enrichment (6-mer frequency, TF over GST control) with ELK3.

As to CTATCT, the binding signal is 1.26 fold enrichment (6-mer frequency, TF over GST control) with FLI1; 1.43 fold enrichment (6-mer frequency, TF over GST control) with ELK1; 1.34 fold enrichment (6-mer frequency, TF over GST control) with GABPA; 1.29 fold enrichment (6-mer frequency, TF over GST control) in the assay with ERG; 1.34 fold enrichment (6-mer frequency, TF over GST control) in the assay with ELF1; 1.54 fold enrichment (6-mer frequency, TF over GST control) with EHF. Besides, the binding signal is 1.42 fold enrichment (6-mer frequency, TF over GST control) with SPI1; 1.28 fold enrichment (6-mer frequency, TF over GST control) with SPIB; 1.48 fold enrichment (6-mer frequency, TF over GST control) with ELK3.
